Rab9 promoter act: Rab9 promoter activation | Huh7 Rab9 promoter-luciferase reporter, luminescence, 24 h | AID 485297 | 320,000 tested, 2.8% active | Potency, µM (titrated, usually from 9.22 µM), without a hit: at the top dose activation, negative = inhibition, most hits filed as activators; further: % of control where 0% means no effect; nearly all actives have a fitted effect of over 60% in size
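Huh7 reporter line, Rab9 promoter upstream of luciferase. Compound exposure 24 h at 37 °C in reduced-serum medium with 10% FBS. Read-out: luminescence.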
SMN2 splice up: SMN2 splice variant enhancement; Potency, µM (highest dose often 46.1 µM), for the others: at the top dose activity change, positive = activation, usual class: activators; AID 1458; 210,000 tested, 2.8% active; HEK293 SMN2-luciferase splicing reporter, luminescence, 30-36 h; further: % of control where 0% means no effect; nearly all actives have a fitted effect of over 55% in size
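qHTS luciferase splicing reporter: luminescence rises when SMN2 exon 7 is included in transfected HEK293 cells. Compound exposure lasted 30-36 h at 37C, with 4.5 mM final sodium butyrate as control, followed by a ONE-Glo read.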
FLuc modulator: firefly luciferase modulation, counter-screen for miR-21 project; Potency, µM (highest dose often 57.5 µM), for the others: top-dose activity change, negative = inhibition, most hits filed as inhibitors; purified FLuc, Km substrates, luminescence inhibition; P08659; 360,000 tested, 6.9% active;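 further: plate controls were vehicle for no effect and reference inhibitor for full effect; nearly all actives have a fitted effect of over 55% in size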
Target sequence (P08659 whole entry, looked up): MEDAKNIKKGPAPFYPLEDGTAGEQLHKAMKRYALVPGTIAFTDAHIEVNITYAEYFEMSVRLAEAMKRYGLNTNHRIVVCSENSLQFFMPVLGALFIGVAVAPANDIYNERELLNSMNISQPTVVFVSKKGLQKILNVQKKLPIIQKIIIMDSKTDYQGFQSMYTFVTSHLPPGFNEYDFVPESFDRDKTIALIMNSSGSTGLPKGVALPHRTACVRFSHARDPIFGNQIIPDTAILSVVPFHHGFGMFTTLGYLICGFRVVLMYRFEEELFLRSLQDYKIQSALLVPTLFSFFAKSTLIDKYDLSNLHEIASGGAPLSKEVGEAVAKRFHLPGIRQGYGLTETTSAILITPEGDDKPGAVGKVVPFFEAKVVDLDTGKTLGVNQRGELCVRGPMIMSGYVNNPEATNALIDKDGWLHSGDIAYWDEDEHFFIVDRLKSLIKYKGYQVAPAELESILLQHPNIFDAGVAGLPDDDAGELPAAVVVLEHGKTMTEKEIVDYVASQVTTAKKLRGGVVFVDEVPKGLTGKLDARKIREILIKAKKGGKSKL
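Biochemical qHTS of compounds, final roughly 60 µM downward over six points, against 10 nM purified firefly luciferase using Km concentrations of substrates (10 uM D-luciferin, 10 uM ATP) in Tris acetate pH 7.5 buffer; luminescence output.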
NPC1 promoter act: activates the NPC1 promoter. Huh7 NPC1 promoter luciferase reporter, 24 h. Potency, µM (top dose mostly 9.22 µM), without a hit: at the highest dose activation, actives largely listed as activators. 320,000 tested, 2.4% active; further: % of control where 0% means no effect; nearly all actives have a fitted effect of over 60% in size
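NPC1 promoter–luciferase Huh7 cells; 24 h compound; luminescence.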
Luc counter: blocks Kinase-Glo luciferase, a counter-screen artifact; Potency, µM (top dose mostly 38.3 µM), for the others: top-dose activity change, negative = inhibition, usual class: inhibitors; AID 1379; Kinase-Glo luciferase, ATP luminescence, 8 min; Q27757; 200,000 tested, 0.28% active; further: on the % scale 0 is the no-effect control and ±100 the full control effect; nearly all actives have a fitted effect of over 60% in size
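Light output from Kinase-Glo luciferase with luciferin and 10 uM ATP in 50 mM imidazole pH 7.2, KCl, MgCl2, Tween 20, BSA; compound pin-delivered, 8-min ambient incubation, then luminescence read.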
ELG1 genotox: inducers of genotoxicity in HEK293T ELG1-luciferase cells. 330,000 tested, 1.3% active. Potency, µM (series often up to 46 µM), inactives show top-dose activity change, positive = activation, actives largely listed as activators. HEK293T ELG1-luciferase reporter, luminescence, 16 h. AID 504466; further: % of control where 0% means no effect; nearly all actives have a fitted effect of over 60% in size
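ELG1-luciferase HEK293T cells, 2,000/well; compound pinned in; 16 hr, 37 °C, 5% CO2; ONE-Glo, 30 min RT; luminescence on CCD imager.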
* marks the source's active call; other numbers are inactive results; ? = inconclusive; . = no result given; [ ] = remark or other dose. Rows were chosen to be rich in hits. Some 7.4% of all compounds tested hit in one or more screens of this group. The call rests on the fitted dose curve; in most records, active means well fitted curve in the direction sought with a large enough effect; inconclusive means small, poorly fitted or top-dose-only effect, or another doubt; inactive means no such curve, though single readings can be large; an effect the other way counts as inactive or inconclusive. Potency means the concentration at half of the fitted maximal effect.

SMILES | Rab9 promoter act | SMN2 splice up | FLuc modulator | NPC1 promoter act | Luc counter | ELG1 genotox
O=S(=O)(c1cccc(Cl)c1)n1c(/C=C/c2ccccc2Cl)nc2ccccc21 | . | . | 0.095µM* | . | . | .
N#Cc1c(-c2ccccc2Cl)noc1/C=C/Nc1ccc(C(=O)O)cc1 | 6% | . | 24µM* | 5% | -19% | 11%
O=C(N/N=C/C(Br)=C\c1ccccc1)c1ccco1 | 4µM* | . | 3µM* | 2.5µM* | . | ?
COc1ccccc1Cn1ccn(Cc2c(F)cccc2Cl)c(=O)c1=O | . | . | -7% | . | . | .
CCN(CC)c1ccc(/C=N/NC(=O)c2ccco2)cc1 | ? | 1.6µM* | 1.5µM* | ? | -15% | 5.8µM*
CC1(C)CCC(=O)N2CC[C@H]3C[C@H](OC(=O)Nc4ccccc4)C[C@@H]1[C@H]32 | ? | . | 19µM* | ? | . | 19%
CCCN1C(=O)c2cccc3c(N4CCCCC4)ccc(c23)C1=O | ? | 6%[1.84 µM] | 11µM* | 20% | -3% | ?
Cc1c(C(=O)NCc2ccc(Cl)cc2)oc2ccc3c(c12)C(=O)CC(C)(C)O3 | . | 26% | ? | . | . | .
COC(=O)c1ccc(NC(=O)Nc2ccc3c(c2)OCO3)cc1 | ? | . | 6.7µM* | ? | . | ?
O=C(COc1cccc2cccnc12)N/N=C/c1ccc(O)cc1 | 1% | 12% | 17µM* | -4% | 5% | -5%
COc1cccc(CNC(=O)Cn2nc3c(cc2=O)CCCC3)c1OC | . | . | 0% | . | . | .
COc1ccc(C2C(C(=O)Nc3ccccc3)=C(C)Nc3nc(-c4ccccc4Cl)nn32)cc1OC (stereo not given) | . | -12% | -1% | . | . | .
COc1ccc(NC(=O)c2cc([N+](=O)[O-])ccc2O)cc1 | 0.0003µM* | . | 0.13µM* | 0.002µM* | 7.9µM* | ?
CC(C)c1ccc(NC(=O)c2cc3sc(Cl)cc3n2C)cc1 | . | -11% | 3.4µM* | . | . | .
Cc1nn(-c2ccccc2)c(/N=C/c2ccccc2O)c1-c1ccccc1 | 2.8µM* | 11µM* | -15% | 2.2µM* | -6% | ?
CCc1ccccc1NC(=O)Cn1nnc(C(=O)NCc2ccco2)c1N | . | -8% | 2% | . | . | .
Cc1cccc(C(=O)NCc2cn3cccc(C)c3n2)c1 | . | . | 2% | . | . | .
O=Cc1cccc(Br)c1 | . | 1% | . | . | . | .
O=C(NN=C1CCCC1)c1ccc(Cl)cc1 | 16% | . | -3% | 15% | . | -1%
C#CCn1cccc(C(=O)Nc2ccc(OC)cc2)c1=O | 19%[1.84 µM] | . | 19µM* | 29% | . | 14%
CCN(CC)S(=O)(=O)c1cccc(C(=O)N/N=C(\C)c2cccs2)c1 | 3.2µM* | 11µM* | 11µM* | 3.5µM* | -2% | ?
N[C@@]1(C(=O)O)CCC[C@@H]1C(=O)O | . | -7%[9.22 µM] | . | . | 0%[7.66 µM] | .
Cc1ccc(NC(=O)c2ccc(CSc3nnc(C)s3)cc2)c(C)c1 | ? | 12% | 13µM* | ? | 0% | 5%
COc1cc2oc(=O)c(CC(=O)NCCc3ccccc3)c(C)c2cc1Cl | . | -11% | -2% | . | . | .
N/C(=N\OC(=O)c1ccccc1)c1cccnc1 | 30% | . | 5.4µM* | 19% | ? | ?
SMILES | Rab9 promoter act | SMN2 splice up | FLuc modulator | NPC1 promoter act | Luc counter | ELG1 genotox
CCCOc1ccc(C(=O)Nc2ccc(S(=O)(=O)Nc3onc(C)c3C)cc2)cc1 | 2% | -24% | 8.5µM* | 3% | -1% | 17%
N#C/C(C(=O)Oc1ccccc1)=C1\C=CC=CN1 | 2.8µM* | 25% | 19µM* | 3.5µM* | -3% | ?
Cc1cccc(/C=C\c2ccccc2)n1 | . | . | . | . | 11µM* | .
COc1cccc(OCc2cc(C(=O)N(C)Cc3nc(C)cs3)no2)c1 | 2.2µM* | . | 12µM* | 3.2µM* | . | 12µM*
CCOC(=O)Cn1c(S(=O)(=O)Cc2ccc(F)cc2)nc(-c2ccccc2)c1-c1ccccc1 | 2% | 7.1µM* | -1% | 1% | 0% | -8%
COc1ccc(-n2nc(C(=O)NCC(=O)NCCCN3CCCCCC3)c3ccccc3c2=O)cc1Cl | -3% | -59% | 4% | -6% | -1% | -2%

Screening results (PubChem)
